According to PMC7862700, “An all-to-all approach to the identification of sequence-specific readers for epigenetic DNA modifications on cytosine”:

Columns and labels:
Assay in all cases: DAPPL (digital affinity profiling via proximity ligation, sequencing); 10 mM Tris-HCl pH 7.5, 50 mM NaCl, 1 mM DTT, 4% glycerol, room temperature, 30 min; GST-TFs on glutathione beads, 16-mer random dsDNA library, 0.1% formaldehyde crosslink after washing; high values mean tight binding
FEV = target: T1, FEV (Homo sapiens, UniProt Q99581 1-238); settings: protein: recombinant; tags: N-terminal GST; dsDNA, one strand shown
T1 sequence: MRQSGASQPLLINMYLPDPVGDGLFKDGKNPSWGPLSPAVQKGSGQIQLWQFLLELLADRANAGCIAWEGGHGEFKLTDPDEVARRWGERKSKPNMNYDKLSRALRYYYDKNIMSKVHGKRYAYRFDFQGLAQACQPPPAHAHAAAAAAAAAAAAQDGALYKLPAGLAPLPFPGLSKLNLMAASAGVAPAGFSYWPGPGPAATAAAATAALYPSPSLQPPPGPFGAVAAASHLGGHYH
How it was run: (§1)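 The binding signal reported is, for every hexamer, its read frequency for a factor over its read frequency for the tag-only sample. Reads came from pools of yeast-expressed, GST-fused human transcription factors on glutathione beads, barcoded with DNA and mixed with that sample, which were incubated with 200 nmole of a random double-stranded 16-mer DNA library in Tris/NaCl/DTT/glycerol buffer at room temperature for 30 min. After washing, the pools were crosslinked with 0.1% formaldehyde, proximity-ligated with BsaI/T4 ligase for 1 h at 37 °C, PCR-amplified and sequenced on an Illumina NextSeq500.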

ETV5 = ETV5 (Homo sapiens, UniProt P41161 1-510); settings: protein: recombinant; tags: N-terminal GST; dsDNA, one strand shown
ETV5, sequence (P41161 whole entry): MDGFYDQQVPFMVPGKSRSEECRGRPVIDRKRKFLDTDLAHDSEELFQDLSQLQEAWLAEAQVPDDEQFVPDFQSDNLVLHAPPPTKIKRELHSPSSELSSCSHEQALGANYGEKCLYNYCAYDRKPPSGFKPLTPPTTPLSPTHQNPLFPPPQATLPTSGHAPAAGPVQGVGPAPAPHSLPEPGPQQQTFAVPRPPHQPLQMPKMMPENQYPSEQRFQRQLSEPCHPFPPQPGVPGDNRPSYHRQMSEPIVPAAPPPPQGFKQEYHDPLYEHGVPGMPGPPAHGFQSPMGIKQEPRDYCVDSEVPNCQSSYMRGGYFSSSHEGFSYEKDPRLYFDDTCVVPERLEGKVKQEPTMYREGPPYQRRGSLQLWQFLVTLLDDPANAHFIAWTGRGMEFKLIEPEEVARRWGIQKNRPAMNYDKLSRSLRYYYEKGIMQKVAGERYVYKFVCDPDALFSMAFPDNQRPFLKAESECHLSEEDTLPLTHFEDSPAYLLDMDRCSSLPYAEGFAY
How it was run: as §1

HSF1 = HSF1 (Homo sapiens, UniProt Q00613 1-529); settings: protein: recombinant; tags: N-terminal GST; chain copies: 3; dsDNA, one strand shown
HSF1, sequence (Q00613 whole entry): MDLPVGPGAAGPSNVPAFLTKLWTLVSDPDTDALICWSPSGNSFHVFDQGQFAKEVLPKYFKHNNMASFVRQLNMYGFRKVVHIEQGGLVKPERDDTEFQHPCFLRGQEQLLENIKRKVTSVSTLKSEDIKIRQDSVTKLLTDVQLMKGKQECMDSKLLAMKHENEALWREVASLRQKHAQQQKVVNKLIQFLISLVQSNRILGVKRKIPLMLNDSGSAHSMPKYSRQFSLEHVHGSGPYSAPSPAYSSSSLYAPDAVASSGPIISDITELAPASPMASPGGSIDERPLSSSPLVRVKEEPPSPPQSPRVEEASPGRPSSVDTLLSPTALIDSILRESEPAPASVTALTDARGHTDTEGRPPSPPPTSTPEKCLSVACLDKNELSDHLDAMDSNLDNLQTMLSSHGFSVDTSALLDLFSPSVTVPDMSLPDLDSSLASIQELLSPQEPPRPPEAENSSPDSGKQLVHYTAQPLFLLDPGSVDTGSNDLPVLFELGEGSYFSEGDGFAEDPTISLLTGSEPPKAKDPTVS
How it was run: as §1

SPIC = target: T2, SPIC (Homo sapiens, UniProt Q8N5J4 1-248); settings: protein: recombinant; tags: N-terminal GST; dsDNA, one strand shown
T2 sequence: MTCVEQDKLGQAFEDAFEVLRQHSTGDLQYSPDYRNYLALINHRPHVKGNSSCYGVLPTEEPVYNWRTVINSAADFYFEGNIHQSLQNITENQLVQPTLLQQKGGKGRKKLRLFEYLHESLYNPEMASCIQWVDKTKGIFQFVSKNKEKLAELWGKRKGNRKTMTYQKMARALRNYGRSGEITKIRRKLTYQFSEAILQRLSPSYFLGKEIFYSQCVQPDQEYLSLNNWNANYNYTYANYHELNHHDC
How it was run: as §1

ELF4 = ELF4 (Homo sapiens, UniProt Q99607 1-663); settings: protein: recombinant; tags: N-terminal GST; dsDNA, one strand shown
ELF4, sequence (Q99607 whole entry): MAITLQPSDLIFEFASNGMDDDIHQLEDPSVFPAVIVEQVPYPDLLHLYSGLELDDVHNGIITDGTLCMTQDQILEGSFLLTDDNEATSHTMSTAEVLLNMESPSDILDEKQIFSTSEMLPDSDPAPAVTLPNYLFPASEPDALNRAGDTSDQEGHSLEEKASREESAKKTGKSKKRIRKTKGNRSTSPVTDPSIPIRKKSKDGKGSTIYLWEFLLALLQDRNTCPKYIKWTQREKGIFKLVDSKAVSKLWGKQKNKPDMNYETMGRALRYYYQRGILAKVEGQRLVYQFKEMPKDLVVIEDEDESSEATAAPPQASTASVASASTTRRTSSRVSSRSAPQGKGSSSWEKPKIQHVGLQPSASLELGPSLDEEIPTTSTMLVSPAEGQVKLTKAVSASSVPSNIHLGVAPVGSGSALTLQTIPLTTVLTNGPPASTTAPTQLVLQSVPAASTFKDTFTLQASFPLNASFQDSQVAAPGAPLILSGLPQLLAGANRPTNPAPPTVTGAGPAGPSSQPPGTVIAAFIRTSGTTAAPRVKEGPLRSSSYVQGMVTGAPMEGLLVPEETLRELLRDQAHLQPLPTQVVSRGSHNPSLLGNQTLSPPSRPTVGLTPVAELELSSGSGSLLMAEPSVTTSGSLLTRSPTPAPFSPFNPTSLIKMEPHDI
How it was run: as §1

ELK4 = target: T3, ELK4 (Homo sapiens, UniProt P28324-2 1-405); settings: protein: recombinant; tags: N-terminal GST; dsDNA, one strand shown
T3 sequence: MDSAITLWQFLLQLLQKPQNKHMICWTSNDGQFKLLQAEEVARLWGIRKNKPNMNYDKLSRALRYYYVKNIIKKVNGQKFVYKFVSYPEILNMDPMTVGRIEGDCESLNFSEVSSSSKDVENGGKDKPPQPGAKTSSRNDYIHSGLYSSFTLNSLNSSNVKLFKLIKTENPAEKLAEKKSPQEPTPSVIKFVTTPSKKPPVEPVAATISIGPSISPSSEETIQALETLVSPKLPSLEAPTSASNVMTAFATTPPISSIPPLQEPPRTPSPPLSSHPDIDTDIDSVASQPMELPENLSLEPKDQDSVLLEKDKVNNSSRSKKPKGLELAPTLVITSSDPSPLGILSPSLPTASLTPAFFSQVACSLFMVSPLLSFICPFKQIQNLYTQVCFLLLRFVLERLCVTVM
How it was run: as §1

ETV2 = target: T4, ETV2 (Homo sapiens, UniProt O00321 1-342); settings: protein: recombinant; tags: N-terminal GST; dsDNA, one strand shown
T4 sequence: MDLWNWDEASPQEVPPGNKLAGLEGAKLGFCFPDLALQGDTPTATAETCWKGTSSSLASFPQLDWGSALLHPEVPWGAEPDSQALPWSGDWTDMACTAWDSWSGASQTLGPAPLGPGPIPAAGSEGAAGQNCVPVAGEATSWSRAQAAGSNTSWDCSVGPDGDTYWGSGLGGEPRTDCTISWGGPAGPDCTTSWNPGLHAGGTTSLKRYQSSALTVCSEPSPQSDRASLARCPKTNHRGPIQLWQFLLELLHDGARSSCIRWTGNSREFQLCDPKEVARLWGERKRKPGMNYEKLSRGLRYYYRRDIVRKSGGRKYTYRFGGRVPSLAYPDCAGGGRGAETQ
How it was run: as §1

ELF3 = target: T5, ELF3 (Homo sapiens, UniProt P78545 1-371); settings: protein: recombinant; tags: N-terminal GST; dsDNA, one strand shown
T5 sequence: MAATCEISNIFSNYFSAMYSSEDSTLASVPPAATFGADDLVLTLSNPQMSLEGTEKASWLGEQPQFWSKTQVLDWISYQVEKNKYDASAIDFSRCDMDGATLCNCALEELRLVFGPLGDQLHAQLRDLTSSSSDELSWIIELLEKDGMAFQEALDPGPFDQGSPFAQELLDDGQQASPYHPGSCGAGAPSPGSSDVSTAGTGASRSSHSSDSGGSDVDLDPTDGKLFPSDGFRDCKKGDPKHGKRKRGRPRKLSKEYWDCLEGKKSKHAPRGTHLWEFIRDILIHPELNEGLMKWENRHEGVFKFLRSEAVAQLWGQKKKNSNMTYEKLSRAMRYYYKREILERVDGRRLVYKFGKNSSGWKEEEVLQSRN
How it was run: as §1

ETV1 = ETV1 (Homo sapiens, UniProt P50549 1-477); settings: protein: recombinant; tags: N-terminal GST; dsDNA, one strand shown
ETV1, sequence (P50549 whole entry): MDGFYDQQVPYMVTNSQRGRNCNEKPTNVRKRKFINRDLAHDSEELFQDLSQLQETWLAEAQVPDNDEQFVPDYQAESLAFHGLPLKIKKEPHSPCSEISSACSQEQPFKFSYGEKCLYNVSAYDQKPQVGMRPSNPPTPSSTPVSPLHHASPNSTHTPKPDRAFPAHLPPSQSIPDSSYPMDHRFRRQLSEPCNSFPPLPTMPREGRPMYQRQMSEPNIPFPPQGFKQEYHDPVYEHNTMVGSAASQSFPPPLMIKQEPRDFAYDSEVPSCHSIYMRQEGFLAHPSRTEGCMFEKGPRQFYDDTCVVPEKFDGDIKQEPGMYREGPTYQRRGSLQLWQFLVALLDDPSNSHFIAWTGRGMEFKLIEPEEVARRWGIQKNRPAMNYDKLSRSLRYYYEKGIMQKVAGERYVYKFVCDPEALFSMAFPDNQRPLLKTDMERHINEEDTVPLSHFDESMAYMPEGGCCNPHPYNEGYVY
How it was run: as §1

ERF = target: T6, ERF (Homo sapiens, UniProt P50548 1-548); settings: protein: recombinant; tags: N-terminal GST; dsDNA, one strand shown
T6 sequence: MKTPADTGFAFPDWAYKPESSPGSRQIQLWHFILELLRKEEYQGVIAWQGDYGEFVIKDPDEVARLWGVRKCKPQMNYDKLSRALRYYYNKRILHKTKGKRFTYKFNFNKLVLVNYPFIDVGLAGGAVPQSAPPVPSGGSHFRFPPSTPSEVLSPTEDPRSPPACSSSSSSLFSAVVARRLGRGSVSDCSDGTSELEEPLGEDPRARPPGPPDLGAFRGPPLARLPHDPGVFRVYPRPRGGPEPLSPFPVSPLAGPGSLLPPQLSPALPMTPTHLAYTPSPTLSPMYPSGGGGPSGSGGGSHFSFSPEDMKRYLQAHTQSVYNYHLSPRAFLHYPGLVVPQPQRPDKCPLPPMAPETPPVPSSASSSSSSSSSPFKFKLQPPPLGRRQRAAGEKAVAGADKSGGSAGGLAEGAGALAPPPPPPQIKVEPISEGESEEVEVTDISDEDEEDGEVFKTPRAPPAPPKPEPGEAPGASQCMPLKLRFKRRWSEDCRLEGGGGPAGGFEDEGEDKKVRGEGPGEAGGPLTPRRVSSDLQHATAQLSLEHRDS
How it was run: as §1

ETV3L = target: T7, ETV3L (Homo sapiens, UniProt Q6ZN32 1-361); settings: protein: recombinant; tags: N-terminal GST; dsDNA, one strand shown
T7 sequence: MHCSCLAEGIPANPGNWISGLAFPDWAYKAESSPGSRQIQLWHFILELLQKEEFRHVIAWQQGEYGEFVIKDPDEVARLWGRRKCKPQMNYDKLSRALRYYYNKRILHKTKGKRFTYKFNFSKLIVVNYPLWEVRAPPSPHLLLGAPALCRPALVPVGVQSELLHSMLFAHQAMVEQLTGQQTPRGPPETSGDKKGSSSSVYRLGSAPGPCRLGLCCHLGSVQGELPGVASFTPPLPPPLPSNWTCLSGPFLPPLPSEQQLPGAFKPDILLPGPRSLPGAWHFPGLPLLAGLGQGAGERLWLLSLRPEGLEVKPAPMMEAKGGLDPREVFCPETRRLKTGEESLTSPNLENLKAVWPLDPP
How it was run: as §1

ETS2 = target: T8, ETS2 (Homo sapiens, UniProt P15036 1-469); settings: protein: recombinant; tags: N-terminal GST; dsDNA, one strand shown
T8 sequence: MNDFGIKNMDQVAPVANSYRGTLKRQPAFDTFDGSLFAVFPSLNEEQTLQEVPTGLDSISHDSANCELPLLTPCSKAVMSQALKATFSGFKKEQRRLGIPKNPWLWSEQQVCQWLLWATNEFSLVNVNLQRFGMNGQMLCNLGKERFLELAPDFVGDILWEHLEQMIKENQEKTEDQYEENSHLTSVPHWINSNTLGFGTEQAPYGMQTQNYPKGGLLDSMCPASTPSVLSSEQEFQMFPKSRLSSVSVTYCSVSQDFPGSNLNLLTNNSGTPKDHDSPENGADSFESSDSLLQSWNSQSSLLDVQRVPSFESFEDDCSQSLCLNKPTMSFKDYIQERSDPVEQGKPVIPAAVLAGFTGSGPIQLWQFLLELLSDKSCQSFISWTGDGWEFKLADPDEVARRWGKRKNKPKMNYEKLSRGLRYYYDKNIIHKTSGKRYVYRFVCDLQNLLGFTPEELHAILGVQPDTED
How it was run: as §1

SPDEF = target: T9, SPDEF (Homo sapiens, UniProt O95238 1-335); settings: protein: recombinant; tags: N-terminal GST; dsDNA, one strand shown
T9 sequence: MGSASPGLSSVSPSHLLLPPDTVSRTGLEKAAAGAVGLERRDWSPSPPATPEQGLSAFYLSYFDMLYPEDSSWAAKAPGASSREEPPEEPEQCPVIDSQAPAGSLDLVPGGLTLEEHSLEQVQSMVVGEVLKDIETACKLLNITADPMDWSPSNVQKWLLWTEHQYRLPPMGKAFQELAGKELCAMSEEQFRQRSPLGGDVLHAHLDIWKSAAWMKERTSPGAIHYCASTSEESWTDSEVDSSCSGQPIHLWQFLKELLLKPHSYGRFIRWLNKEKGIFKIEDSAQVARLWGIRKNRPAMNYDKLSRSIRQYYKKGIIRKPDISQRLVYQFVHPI
How it was run: as §1

ETV7 = target: T10, ETV7 (Homo sapiens, UniProt Q9Y603 1-341); settings: protein: recombinant; tags: N-terminal GST; dsDNA, one strand shown
T10 sequence: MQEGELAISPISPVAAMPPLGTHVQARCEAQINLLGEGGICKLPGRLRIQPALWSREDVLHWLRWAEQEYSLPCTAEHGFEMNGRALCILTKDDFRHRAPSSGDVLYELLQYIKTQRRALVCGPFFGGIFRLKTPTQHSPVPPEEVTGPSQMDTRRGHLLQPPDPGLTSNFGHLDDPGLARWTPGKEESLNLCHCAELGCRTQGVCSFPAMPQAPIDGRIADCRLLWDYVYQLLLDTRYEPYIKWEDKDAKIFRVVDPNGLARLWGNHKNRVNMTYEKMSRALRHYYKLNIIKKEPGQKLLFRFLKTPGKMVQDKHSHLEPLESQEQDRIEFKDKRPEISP
How it was run: as §1

ELF5 = target: T11, ELF5 (Homo sapiens, UniProt Q9UKW6-2 1-255); settings: protein: recombinant; tags: N-terminal GST; dsDNA, one strand shown
T11 sequence: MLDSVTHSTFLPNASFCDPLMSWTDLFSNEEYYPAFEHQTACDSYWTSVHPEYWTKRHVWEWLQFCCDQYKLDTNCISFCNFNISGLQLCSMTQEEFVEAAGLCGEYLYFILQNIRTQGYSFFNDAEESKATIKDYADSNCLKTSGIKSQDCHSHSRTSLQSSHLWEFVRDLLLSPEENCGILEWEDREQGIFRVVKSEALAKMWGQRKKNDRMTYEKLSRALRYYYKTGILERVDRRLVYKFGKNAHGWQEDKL
How it was run: as §1

ETV3 = target: T12, ETV3 (Homo sapiens, UniProt P41162-2 1-143); settings: protein: recombinant; tags: N-terminal GST; dsDNA, one strand shown
T12 sequence: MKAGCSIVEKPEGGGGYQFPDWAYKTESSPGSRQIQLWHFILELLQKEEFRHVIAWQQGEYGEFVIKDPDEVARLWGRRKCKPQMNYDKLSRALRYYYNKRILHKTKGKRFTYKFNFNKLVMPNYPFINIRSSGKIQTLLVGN
How it was run: as §1

ETV6 = ETV6 (Homo sapiens, UniProt P41212 1-452); settings: protein: recombinant; tags: N-terminal GST; dsDNA, one strand shown
ETV6, sequence (P41212 whole entry): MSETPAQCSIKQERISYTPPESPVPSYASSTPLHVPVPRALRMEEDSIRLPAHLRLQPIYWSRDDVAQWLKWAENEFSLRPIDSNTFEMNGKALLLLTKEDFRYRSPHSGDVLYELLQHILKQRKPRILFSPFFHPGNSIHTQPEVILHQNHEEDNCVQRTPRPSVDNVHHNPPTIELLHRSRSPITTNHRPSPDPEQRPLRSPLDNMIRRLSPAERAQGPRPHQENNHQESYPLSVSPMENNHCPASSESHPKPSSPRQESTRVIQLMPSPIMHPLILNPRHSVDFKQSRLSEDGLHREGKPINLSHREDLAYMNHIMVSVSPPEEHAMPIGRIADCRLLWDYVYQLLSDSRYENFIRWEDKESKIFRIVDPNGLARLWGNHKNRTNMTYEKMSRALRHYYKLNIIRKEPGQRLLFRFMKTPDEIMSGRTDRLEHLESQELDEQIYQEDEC
How it was run: as §1

Sequence	binding signal (FEV)	binding signal (ETV5)	binding signal (HSF1)	binding signal (SPIC)	binding signal (ELF4)	binding signal (ELK4)	binding signal (ETV2)	binding signal (ELF3)	binding signal (ETV1)	binding signal (ERF)	binding signal (ETV3L)	binding signal (ETS2)	binding signal (SPDEF)	binding signal (ETV7)	binding signal (ELF5)	binding signal (ETV3)	binding signal (ETV6)
ACCATC	1.13 fold enrichment (6-mer frequency, TF over GST control)	1.11 fold enrichment (6-mer frequency, TF over GST control)	1.14 fold enrichment (6-mer frequency, TF over GST control)	1.02 fold enrichment (6-mer frequency, TF over GST control)	1.12 fold enrichment (6-mer frequency, TF over GST control)	1.13 fold enrichment (6-mer frequency, TF over GST control)	1.06 fold enrichment (6-mer frequency, TF over GST control)	1.19 fold enrichment (6-mer frequency, TF over GST control)	1.03 fold enrichment (6-mer frequency, TF over GST control)	1.14 fold enrichment (6-mer frequency, TF over GST control)	1.13 fold enrichment (6-mer frequency, TF over GST control)	1.12 fold enrichment (6-mer frequency, TF over GST control)	1.09 fold enrichment (6-mer frequency, TF over GST control)	1.16 fold enrichment (6-mer frequency, TF over GST control)	1.06 fold enrichment (6-mer frequency, TF over GST control)	1.03 fold enrichment (6-mer frequency, TF over GST control)	1.06 fold enrichment (6-mer frequency, TF over GST control)
CGTCCT	1.38 fold enrichment (6-mer frequency, TF over GST control)	1.32 fold enrichment (6-mer frequency, TF over GST control)	1.08 fold enrichment (6-mer frequency, TF over GST control)	1.27 fold enrichment (6-mer frequency, TF over GST control)	1.44 fold enrichment (6-mer frequency, TF over GST control)	1.4 fold enrichment (6-mer frequency, TF over GST control)	1.66 fold enrichment (6-mer frequency, TF over GST control)	1.31 fold enrichment (6-mer frequency, TF over GST control)	1.24 fold enrichment (6-mer frequency, TF over GST control)	1.41 fold enrichment (6-mer frequency, TF over GST control)	1.31 fold enrichment (6-mer frequency, TF over GST control)	1.28 fold enrichment (6-mer frequency, TF over GST control)	1.56 fold enrichment (6-mer frequency, TF over GST control)	1.45 fold enrichment (6-mer frequency, TF over GST control)	1.56 fold enrichment (6-mer frequency, TF over GST control)	1.53 fold enrichment (6-mer frequency, TF over GST control)	1.47 fold enrichment (6-mer frequency, TF over GST control)
